In all, about 5,500 compounds went through this assay and about 2,000 (36%) were called active. Roughly 18% stayed inconclusive and do not appear here. Cut-off read from the data, not from the text of the source: active = normalized growth mostly below about 0.91 (no sharp cut-off); inconclusive = no clear call, values can overlap the other calls; inactive = mostly above about 0.92. This is one part of the list.
Test: chemical genetic growth profiling, strain panel (AID 1159580);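 note: tested at 20 µM; growth read once vehicle control cultures reached saturation at 30 °C; 1 = growth at the plate median or of vehicle wells; lower values mean less growth of the strain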
Details: S. cerevisiae deletion strains, growth OD

Measured: normalized growth

C=C1C2CC[C@@]3(C)[C@H](c4ccoc4)OC(=O)C[C@]13O[C@H]1CC(=O)C(C)(C)C(CC(=O)OC)[C@@]21C (some centres not stated)
inactive: locus YAL021C, strain ccr4, active compounds read low 1.01 | locus YAL026C, strain drs2, active compounds read low 0.981 | locus YAL030W, strain snc1, active compounds read low 0.983 | locus YBL061C, strain skt5, active compounds read low 0.981 | locus YBR009C, strain hhf1, active compounds read low 0.995 | locus YBR021W, strain FUR4, active compounds read low 1 | locus YBR023C, strain chs3, active compounds read low 0.977 | locus YBR171W, strain sec66, active compounds read low 0.953 | locus YBR229C, strain ROT2, active compounds read low 0.989 | locus YBR231C, strain swc5, active compounds read low 0.983 | locus YBR279W, strain paf1, active compounds read low 0.979 | locus YCL011C, strain gbp2, active compounds read low 0.962 | locus YCL016C, strain dcc1, active compounds read low 1.01 | locus YCL029C, strain bik1, active compounds read low 0.992 | locus YCL061C, strain MRC1, active compounds read low 0.987 | locus YCL069W, strain vba3, active compounds read low 0.964 | locus YCR088W, strain abp1, active compounds read low 0.964 | locus YDL005C, strain med2, active compounds read low 0.969 | locus YDL035C, strain GPR1, active compounds read low 0.984 | locus YDL040C, strain nat1, active compounds read low 0.966 | locus YDL074C, strain BRE1, active compounds read low 1.01 | locus YDL101C, strain DUN1, active compounds read low 1 | locus YDL185W, strain tfp1, active compounds read low 1.01 | locus YDL192W, strain arf1, active compounds read low 0.988 | locus YDR001C, strain nth1, active compounds read low 0.976 | locus YDR069C, strain doa4, active compounds read low 0.975 | locus YDR101C, strain arx1, active compounds read low 0.986 | locus YDR137W, strain rgp1, active compounds read low 0.922 | locus YDR159W, strain sac3, active compounds read low 0.948 | locus YDR162C, strain NBP2, active compounds read low 0.962 | locus YDR195W, strain ref2 0.978 | locus YDR297W, strain sur2, active compounds read low 0.983 | locus YDR318W, strain mcm21, active compounds read low 0.998 | locus YDR334W, strain swr1, active compounds read low 0.966 | locus YDR335W, strain msn5, active compounds read low 0.972 | locus YDR388W, active compounds read low 1.02 | locus YDR392W, strain spt3, active compounds read low 0.958 | locus YDR502C, strain sam2, active compounds read low 1.01 | locus YEL003W, strain gim4, active compounds read low 0.979 | locus YEL037C, strain rad23, active compounds read low 0.97 | locus YEL061C, strain CIN8 (second series), active compounds read low 0.966 | locus YER015W, strain faa2, active compounds read low 0.987 | locus YER016W, strain bim1, active compounds read low 0.975 | locus YER110C, active compounds read low 1.01 | locus YER111C, strain swi4, active compounds read low 0.978 | locus YER155C, strain BEM2 (second series), active compounds read low 0.991 | locus YER155C, strain BEM2, active compounds read low 1.01 | locus YER167W, strain BCK2, active compounds read low 0.984 | locus YFR010W, strain ubp6, active compounds read low 0.963 | locus YGL078C, strain dbp3, active compounds read low 1.02 | locus YGL086W, strain mad1, active compounds read low 1 | locus YGL167C, strain pmr1, active compounds read low 0.97 | locus YGL173C, strain kem1, active compounds read low 0.969 | locus YGL227W, strain vid30, active compounds read low 0.973 | locus YGL240W, strain doc1, active compounds read low 0.974 | locus YGL248W, strain PDE1, active compounds read low 0.998 | locus YGL253W, strain hxk2, active compounds read low 0.952 | locus YGR135W, strain pre9, active compounds read low 1.03 | locus YGR252W, strain gcn5, active compounds read low 1.01 | locus YHR013C, strain ard1, active compounds read low 0.974 | locus YHR027C, strain rpn1, active compounds read low 0.985 | locus YHR030C, strain SLT2, active compounds read low 0.996 | locus YHR079C, strain IRE1 (second series), active compounds read low 0.998 | locus YHR094C, strain hxt1, active compounds read low 1.01 | locus YHR129C, strain ARP1, active compounds read low 1.01 | locus YHR142W, strain chs7, active compounds read low 0.969 | locus YHR200W, strain rpn10, active compounds read low 1.01 | locus YIL066C, strain RNR3, active compounds read low 0.989 | locus YIL073C, strain SPO22, active compounds read low 1.04 | locus YIL125W, strain kgd1, active compounds read low 1 | locus YIR030C, strain dcg1, active compounds read low 1 | locus YJL092W, strain hpr5, active compounds read low 0.967 | locus YJL095W, strain BCK1 (second series), active compounds read low 0.991 | locus YJL095W, strain BCK1, active compounds read low 1.03 | locus YJL115W, strain asf1, active compounds read low 0.973 | locus YJL129C, strain trk1, active compounds read low 0.961 | locus YJL134W, strain LCB3, active compounds read low 1.01 | locus YJL154C, strain vps35, active compounds read low 0.973 | locus YJL164C, strain tpk1, active compounds read low 1 | locus YJL166W, strain qcr8, active compounds read low 0.977 | locus YJL168C, strain set2, active compounds read low 0.998 | locus YJL187C, strain SWE1 (second series), active compounds read low 1.01 | locus YJL187C, strain SWE1, active compounds read low 0.974 | locus YKL009W, strain mrt4, active compounds read low 0.968 | locus YKL068W, active compounds read low 1 | locus YKL085W, strain MDH1 (second series), active compounds read low 0.989 | locus YKL085W, strain MDH1, active compounds read low 0.989 | locus YKL160W, strain elf1, active compounds read low 1.01 | locus YKR001C, strain vps1, active compounds read low 1 | locus YKR026C, strain gcn3, active compounds read low 0.979 | locus YKR091W, strain srl3, active compounds read low 0.986 | locus YLL001W, strain dnm1, active compounds read low 1.01 | locus YLL026W, active compounds read low 0.981 | locus YLL041C, strain sdh2, active compounds read low 0.974 | locus YLR027C, strain aat2, active compounds read low 0.996 | locus YLR039C, strain RIC1, active compounds read low 0.794 | locus YLR058C, strain SHM2, active compounds read low 1 | locus YLR102C, strain apc9, active compounds read low 1 | locus YLR221C, strain rsa3, active compounds read low 0.957 | locus YLR258W, strain gsy2, active compounds read low 0.975 | locus YLR262C, strain YPT6 (second series), active compounds read low 0.923 | locus YLR262C, strain YPT6, active compounds read low 0.701 | locus YLR268W, strain sec22, active compounds read low 0.984 | locus YLR320W, strain mms22, active compounds read low 0.964 | locus YLR342W, strain FKS1 (second series), active compounds read low 1 | locus YLR342W, strain FKS1, active compounds read low 0.993 | locus YLR357W, strain rsc2, active compounds read low 0.991 | locus YLR370C, strain arc18, active compounds read low 0.955 | locus YLR371W, strain rom2, active compounds read low 1.01 | locus YLR384C, strain iki3, active compounds read low 0.964 | locus YLR418C, strain cdc73, active compounds read low 1.01 | locus YML016C, strain PPZ1, active compounds read low 0.995 | locus YML032C, strain rad52, active compounds read low 1.02 | locus YML120C, strain ndi1, active compounds read low 0.973 | locus YML124C, strain tub3, active compounds read low 1.01 | locus YMR058W, strain fet3, active compounds read low 0.983 | locus YMR078C, strain ctf18, active compounds read low 1.01 | locus YMR125W, strain sto1, active compounds read low 0.98 | locus YMR129W, active compounds read low 0.985 | locus YMR205C, strain PFK2, active compounds read low 1.03 | locus YMR223W, strain ubp8, active compounds read low 1 | locus YMR231W, strain pep5, active compounds read low 0.943 | locus YMR307W, strain GAS1, active compounds read low 0.998 | locus YNL067W, strain RPL9B, active compounds read low 1.02 | locus YNL071W, strain lat1, active compounds read low 0.982 | locus YNL128W, strain TEP1, active compounds read low 0.996 | locus YNL209W, strain ssb2, active compounds read low 0.978 | locus YNL233W, strain BNI4, active compounds read low 0.969 | locus YNL248C, strain rpa49, active compounds read low 0.986 | locus YNL250W, strain rad50, active compounds read low 1.02 | locus YNL271C, strain bni1, active compounds read low 1 | locus YNL298W, strain CLA4, active compounds read low 1.01 | locus YNL307C, strain MCK1, active compounds read low 1.01 | locus YNL322C, strain KRE1 (second series), active compounds read low 0.967 | locus YNR049C, strain mso1, active compounds read low 0.982 | locus YNR052C, strain pop2, active compounds read low 1.01 | locus YOL012C, strain htz1 0.839 | locus YOL147C, strain pex11, active compounds read low 1.01 | locus YOR001W, strain rrp6, active compounds read low 0.944 | locus YOR061W, strain CKA2, active compounds read low 0.993 | locus YOR069W, strain VPS5, active compounds read low 1 | locus YOR070C, strain gyp1, active compounds read low 1.01 | locus YOR080W, strain dia2, active compounds read low 0.957 | locus YOR083W, strain WHI5, active compounds read low 1.01 | locus YOR106W, strain vam3, active compounds read low 0.982 | locus YOR136W, strain idh2, active compounds read low 1 | locus YOR144C, strain elg1, active compounds read low 1.01 | locus YOR184W, strain ser1, active compounds read low 0.985 | locus YOR265W, strain rbl2, active compounds read low 1 | locus YOR270C, strain vph1, active compounds read low 0.957 | locus YOR290C, strain snf2, active compounds read low 0.97 | locus YOR316C, strain cot1, active compounds read low 1 | locus YPL051W, strain arl3, active compounds read low 0.995 | locus YPL078C, strain atp4, active compounds read low 1.01 | locus YPL106C, strain sse1, active compounds read low 0.978 | locus YPL240C, strain hsp82, active compounds read low 0.965 | locus YPL241C, strain CIN2, active compounds read low 0.998 | locus YPR119W, strain clb2, active compounds read low 1.01 | locus YPR141C, strain kar3, active compounds read low 0.997 | locus YPR163C, strain tif3, active compounds read low 1.01 | locus YPR167C, strain met16, active compounds read low 1 | strain wtn01, active compounds read low 0.987

Reference: PubChem BioAssay AID1159580 (chemical genetic matrix, 2015)
